Measurements: PubChem BioAssay (NCI)
Compounds without any hit were thinned out: in the full panel of roughly 79,000, 15% have a hit. The source made the active and inactive calls. No stated cut-off is given here; in the data, active means growth inhibition above about 70%; inactive means the rest.

Legend:
[1] = NCI Yeast Anticancer Drug Screen. Data for the rad52 strain (AID 147);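 further: 0% = growth of vehicle-treated control cultures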; conditions: S. cerevisiae rad52 mutant growth inhibition, active compounds read high
Outline: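 Compounds are applied to a genetically defined yeast strain lacking normal DNA damage repair, and inhibition of growth is expressed relative to cultures given vehicle only.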

[2] = NCI Yeast Anticancer Drug Screen. Data for the wt1 strain (AID 149);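 further: 0% = growth of vehicle-treated wt1 cultures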; conditions: S. cerevisiae wt1 strain (SPY 50644) growth inhibition, active compounds read high
Outline: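 wt1 strain grown with compound or vehicle; inhibition taken from the growth difference.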

[3] = NCI Yeast Anticancer Drug Screen. Data for the rad50EPP+ strain (AID 151);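 further: 0% = growth of vehicle-treated control cultures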; conditions: S. cerevisiae rad50 mutant strain, active compounds read high
Outline: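 Compounds were applied to the rad50EPP+ yeast strain, which bears a defined DNA repair alteration, and growth inhibition was determined relative to vehicle-treated cultures.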

[4] = NCI Yeast Anticancer Drug Screen. Data for the mgt1 strain (AID 153); conditions: S. cerevisiae mgt1 mutant growth inhibition, active compounds read high
Outline: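 Strain: mgt1 yeast, one of a set carrying defined DNA damage repair or cell cycle control alterations. Compound-treated growth compared with vehicle.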

[5] = NCI Yeast Anticancer Drug Screen. Data for the rad50 strain (AID 155);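 further: 0% = growth of vehicle-only cultures of the same strain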; conditions: S. cerevisiae rad50 strain growth inhibition, active compounds read high
Outline: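 DNA repair mutant yeast, compound exposure, growth read-out; inhibition is taken relative to vehicle.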

[6] = NCI Yeast Anticancer Drug Screen. Data for the mec2-1 strain (AID 157); conditions: S. cerevisiae mec2-1 strain, active compounds read high
Outline: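 Strain: mec2-1 (DNA repair/cell cycle alteration). Compound exposure, then growth measured; inhibition expressed relative to vehicle.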

[7] = NCI Yeast Anticancer Drug Screen. Data for the rad14 strain (AID 159);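 further: 0% = growth of vehicle-treated control cultures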; conditions: S. cerevisiae rad14 strain growth inhibition, active compounds read high
Outline: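 DNA repair-defective yeast, compound-exposed; % growth inhibition derived by comparison with vehicle-treated controls.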

[8] = NCI Yeast Anticancer Drug Screen. Data for the sgs1 mgt1 strain (AID 161);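 further: 0% = growth of cultures given vehicle only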; conditions: S. cerevisiae sgs1 mgt1 strain, active compounds read high
Outline: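 Read-out: growth inhibition vs vehicle controls. Cells: mutant yeast strain deficient in DNA damage repair.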

[9] = NCI Yeast Anticancer Drug Screen. Data for the CLN2oe strain (AID 163);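 further: 0% = growth of vehicle-only control cultures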; conditions: S. cerevisiae CLN2oe strain, active compounds read high
Outline: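 Growth of a genetically modified yeast strain is measured after compound exposure and compared with cultures given vehicle alone.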

[10] = NCI Yeast Anticancer Drug Screen. Data for the cln2 rad14 strain (AID 165);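 further: 0% = growth equal to vehicle treated cultures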; conditions: S. cerevisiae cln2 rad14 strain, active compounds read high
Outline: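 Compounds are applied to the cln2 rad14 yeast strain, and growth is then compared with that of vehicle-treated cultures to give inhibition.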

[11] = NCI Yeast Anticancer Drug Screen. Data for the bub3 strain (AID 167); conditions: S. cerevisiae bub3 mutant strain, active compounds read high
Outline: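 In this screen, a yeast mutant lacking normal mitotic checkpoint function is challenged with compound. Relative growth versus vehicle gives the inhibition value.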

[12] = NCI Yeast Anticancer Drug Screen. Data for the wt2 strain (AID 169);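 further: 0% = growth of vehicle-treated yeast cultures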; conditions: S. cerevisiae wt2 strain growth inhibition, active compounds read high
Outline: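 This strain belongs to a panel of yeast strains with defined genetic alterations in DNA damage repair or cell cycle control. Compounds are applied, and growth inhibition is measured against vehicle-treated cultures.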

[13] = NCI Yeast Anticancer Drug Screen. Data for the mlh1 strain (AID 171);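 further: 0% = growth of vehicle-treated control cultures of the same strain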; conditions: S. cerevisiae mlh1 strain growth inhibition, active compounds read high
Outline: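 Growth of the mutant yeast strain after compound exposure, expressed as inhibition relative to vehicle-only controls.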

[14] = NCI Yeast Anticancer Drug Screen. Data for the sgs1 strain (AID 173);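 further: 0% = growth of vehicle-only control cultures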; conditions: S. cerevisiae sgs1 mutant, active compounds read high
Outline: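 Growth of a yeast strain bearing a defined genetic alteration is measured after compound treatment. Inhibition is expressed relative to vehicle-only controls.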

[15] = NCI Yeast Anticancer Drug Screen. Data for the mlh1 rad18 strain (AID 175); conditions: S. cerevisiae mlh1 rad18 strain growth inhibition, active compounds read high
Outline: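 Read-out is yeast growth inhibition, calculated against vehicle-only controls. The compound was applied to a strain engineered with DNA damage repair alterations.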

[16] = NCI Yeast Anticancer Drug Screen. Data for the rad18 strain (AID 177); conditions: S. cerevisiae rad18 mutant growth inhibition, active compounds read high
Outline: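 Growth of the mutant yeast strain after compound exposure, normalised to vehicle-only cultures.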

[17] = at 5.0 µM (retest, dose inferred, filed as 0.5)
[18] = at 50.0 µM (retest, dose inferred, filed as 5.0)

Measured: growth inhibition

O=C(O)C1CC(c2ccccc2)=NN1c1ccccc1 (stereo unspecified)
active: [1]; at 100.0 µM 95% | [2]; at 100.0 µM 93% | [4]; at 100.0 µM 95% | [5]; [18] 84% | [5]; at 100.0 µM 95% | [6]; [18] 84% | [6]; at 100.0 µM 92% | [7]; at 100.0 µM 97% | [9]; at 100.0 µM 97% | [11]; [18] 78% | [11]; at 100.0 µM 94% | [12]; at 100.0 µM 98% | [13]; at 100.0 µM 96% | [14]; at 100.0 µM 96% | [15]; [18] 96% | [15]; at 50.0 µM 85.2% | [16]; at 100.0 µM 96%
inactive: [1]; at 1.2 µM -28% | [1]; at 3.7 µM -9% | [1]; at 11.0 µM 4% | [1]; at 33.0 µM 58% | [2]; at 1.2 µM -60% | [2]; at 3.7 µM -56% | [2]; at 11.0 µM -50% | [2]; at 33.0 µM -11% | [3]; at 1.2 µM -17% | [3]; at 3.7 µM -17% | [3]; at 11.0 µM -9% | [3]; at 33.0 µM -3% | [3]; at 100.0 µM 51% | [4]; at 1.2 µM -48% | [4]; at 3.7 µM -56% | [4]; at 11.0 µM -41% | [4]; at 33.0 µM -1% | [5]; at 1.2 µM -10% | [5]; at 3.7 µM -11% | [5]; [17] 27% | [5]; at 11.0 µM -1% | [5]; at 33.0 µM 33% | [5]; at 50.0 µM 19.4% | [6]; at 1.2 µM -45% | [6]; at 3.7 µM -53% | [6]; [17] 27% | [6]; at 11.0 µM -42% | [6]; at 33.0 µM -43% | [6]; at 50.0 µM 59.8% | [7]; at 1.2 µM -19% | [7]; at 3.7 µM -15% | [7]; at 11.0 µM -18% | [7]; at 33.0 µM 28% | [8]; [17] -12% | [8]; [18] 25% | [8]; at 50.0 µM 58.6% | [9]; at 1.2 µM -5% | [9]; at 3.7 µM 17% | [9]; at 11.0 µM 22% | [9]; at 33.0 µM 29% | [10]; [17] -15% | [10]; [18] -61% | [10]; at 50.0 µM 62.8% | [11]; at 1.2 µM -28% | [11]; at 3.7 µM -22% | [11]; [17] -7% | [11]; at 11.0 µM -20% | [11]; at 33.0 µM -10% | [11]; at 50.0 µM 46% | [12]; at 1.2 µM -38% | [12]; at 3.7 µM -46% | [12]; at 11.0 µM -36% | [12]; at 33.0 µM 0% | [13]; at 1.2 µM -31% | [13]; at 3.7 µM -14% | [13]; at 11.0 µM -9% | [13]; at 33.0 µM 8% | [14]; at 1.2 µM -29% | [14]; at 3.7 µM -34% | [14]; at 11.0 µM -16% | [14]; at 33.0 µM 20% | [15]; [17] 52% | [16]; at 1.2 µM -38% | [16]; at 3.7 µM -37% | [16]; at 11.0 µM -12% | [16]; at 33.0 µM 26%

CCCCC(CC)C(=O)[O][Sn]([CH2]CCC)([CH2]CCC)[O]C(=O)C(CC)CCCC (stereo unspecified)
inactive: [1]; at 1.2 µM 6% | [1]; at 3.7 µM 11% | [1]; at 11.0 µM 47% | [2]; at 1.2 µM -14% | [2]; at 3.7 µM -7% | [2]; at 11.0 µM 46% | [3]; at 1.2 µM 18% | [3]; at 3.7 µM 6% | [3]; at 11.0 µM 8% | [3]; at 33.0 µM 12% | [3]; at 100.0 µM 29% | [4]; at 1.2 µM -11% | [4]; at 3.7 µM 9% | [4]; at 11.0 µM 60% | [5]; at 1.2 µM 14% | [5]; at 3.7 µM 11% | [5]; [17] 50% | [5]; at 11.0 µM 51% | [6]; at 1.2 µM -11% | [6]; at 3.7 µM 14% | [6]; at 11.0 µM 56% | [6]; [18] 69% | [7]; at 1.2 µM -8% | [7]; at 3.7 µM 3% | [7]; at 11.0 µM 47% | [8]; [17] 2% | [9]; at 1.2 µM -21% | [9]; at 3.7 µM 5% | [9]; at 11.0 µM 37% | [10]; [17] 59% | [11]; at 1.2 µM 6% | [11]; at 3.7 µM 18% | [11]; [17] 44% | [11]; at 11.0 µM 68% | [12]; at 1.2 µM -27% | [12]; at 3.7 µM -10% | [12]; at 11.0 µM 49% | [13]; at 1.2 µM -38% | [13]; at 3.7 µM -21% | [13]; at 11.0 µM 33% | [14]; at 1.2 µM 2% | [14]; at 3.7 µM -5% | [14]; at 11.0 µM 37% | [15]; [17] 58% | [16]; at 1.2 µM -2% | [16]; at 3.7 µM 0% | [16]; at 11.0 µM 46%
active: [1]; at 33.0 µM 92% | [1]; at 100.0 µM 98% | [2]; at 33.0 µM 93% | [2]; at 100.0 µM 98% | [4]; at 33.0 µM 95% | [4]; at 100.0 µM 98% | [5]; at 33.0 µM 92% | [5]; [18] 98% | [5]; at 50.0 µM 86.4% | [5]; at 100.0 µM 97% | [6]; [17] 72% | [6]; at 33.0 µM 94% | [6]; at 50.0 µM 87.7% | [6]; at 100.0 µM 98% | [7]; at 33.0 µM 90% | [7]; at 100.0 µM 97% | [8]; [18] 95% | [8]; at 50.0 µM 89.4% | [9]; at 33.0 µM 92% | [9]; at 100.0 µM 98% | [10]; [18] 97% | [10]; at 50.0 µM 86.2% | [11]; at 33.0 µM 95% | [11]; [18] 93% | [11]; at 50.0 µM 89.8% | [11]; at 100.0 µM 98% | [12]; at 33.0 µM 90% | [12]; at 100.0 µM 98% | [13]; at 33.0 µM 88% | [13]; at 100.0 µM 97% | [14]; at 33.0 µM 89% | [14]; at 100.0 µM 97% | [15]; [18] 98% | [15]; at 50.0 µM 88.8% | [16]; at 33.0 µM 91% | [16]; at 100.0 µM 97%
